From PubChem BioAssay
A selection: hits, their analogues and other compounds. The true share with any hit is near 0.89%.
CIT2 TOR yeast: alters CIT2-GFP fluorescence in TOR pathway yeast screen; S. cerevisiae CIT2-GFP strain, flow cytometry, 3 h; 100 means same as DMSO wells; GFP response vs DMSO, % at 10 µM; actives 0.065% (n = 320,000); AID 2029;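 active = GFP response relative to DMSO above a set limit, near the screen mean plus 3 SD, cut at about 150% in these data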;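 also: ratio of well median GFP fluorescence to mean of DMSO wells on the plate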
RPL19A TOR yeast: modulators of TOR pathway RPL19A-GFP in S. cerevisiae | S. cerevisiae RPL19A-GFP strain, flow cytometry, 3 h; hits give low values | AID 2025 | actives 0.3% (n = 330,000) | percent response vs DMSO, % at 10 µM;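 active = percent response vs DMSO below 50%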;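 also: median channel GFP fluorescence of the barcoded RPL19A-GFP strain; ratio of sample median GFP to plate DMSO average so 100% = DMSO; lower means less RPL19A-GFP as with rapamycin TOR inhibition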
MEP2-GFP yeast: alters MEP2-GFP fluorescence in TOR pathway yeast screen. S. cerevisiae MEP2-GFP strain, flow cytometry GFP, 3 h; 100% = DMSO control level. actives 0.51% (n = 330,000). GFP response vs DMSO, % at 10 µM;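 active = GFP response versus DMSO above a set limit, roughly screen mean plus 3 SD, cut at about 180% in these data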;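 also: median GFP fluorescence of the barcode-gated MEP2-GFP cells per well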
AGP1-GFP MLPCN: alters AGP1-GFP fluorescence in TOR pathway yeast screen; GFP response vs DMSO, % at 10 µM; AID 2066; S. cerevisiae AGP1-GFP multiplex flow cytometry, 3 h; GFP as percent of DMSO wells; actives 0.02% (n = 320,000);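 active = GFP response relative to DMSO above a set limit, near screen average plus 3 SD, cut at about 150% in these data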;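 also: median GFP channel fluorescence of the gated AGP1 strain per well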
LAP4-GFP MLPCN: yeast TOR pathway LAP4-GFP modulation | S. cerevisiae LAP4-GFP multiplex, flow cytometry GFP, 3 h; median GFP as percent of DMSO wells | GFP response vs DMSO, % at 10 µM | actives 0.34% (n = 320,000);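 active = GFP response vs DMSO above a set limit, about the screen mean plus 3 SD, cut at about 150% in these data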
LAP4 cherry2: reconfirmed LAP4-GFP TOR pathway modulator in yeast; actives 20% (n = 590); shares compounds with LAP4-GFP MLPCN; GFP response vs DMSO, % at 10 µM; S. cerevisiae LAP4-GFP strain, flow cytometry GFP, 3 h;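 active = GFP signal as percent of the solvent control above about 150%, meaning raised reporter expression, limit read from the data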;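 also: ratio of well median GFP fluorescence to plate DMSO mean so 100% = DMSO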
MEP2-GFP pick2: second confirmation of modulators of TOR reporter MEP2-GFP in yeast; S. cerevisiae MEP2-GFP strain, flow cytometry GFP, 3 h; actives 10% (n = 590); GFP response vs DMSO, % at 10 µM; shares compounds with LAP4-GFP MLPCN;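 active = GFP signal above 150% of the solvent control wells, that is a rise of more than half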;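 also: median channel GFP fluorescence of all gated yeast cells per well; ratio of median GFP to plate DMSO average so 100% = DMSO level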
RPL19A GFP CP2: reconfirmed modulator of RPL19A-GFP TOR reporter in yeast | GFP response vs DMSO, % at 10 µM | shares compounds with LAP4-GFP MLPCN | actives 3% (n = 590) | S. cerevisiae RPL19A-GFP strain, flow cytometry GFP, 3 h; hits give low values; 100% means same as DMSO wells | AID 2623;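 active = under 65% GFP response relative to DMSO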;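 also: median GFP channel fluorescence per well over the all cells gate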
CIT2 GFP CP2: reconfirmed modulator of CIT2-GFP TOR reporter in yeast. shares compounds with LAP4-GFP MLPCN. S. cerevisiae CIT2-GFP strain, flow cytometry GFP, 3 h; DMSO control wells read 100%. GFP response vs DMSO, % at 10 µM. actives 8% (n = 590). AID 2624;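 active = GFP response vs DMSO above about 150%, limit read from the data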;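 also: median green fluorescence per well over all gated yeast cells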
AGP1 GFP CP2: reconfirmed modulator of AGP1-GFP TOR reporter in yeast. shares compounds with LAP4-GFP MLPCN. S. cerevisiae AGP1-GFP strain, flow cytometry GFP, 3 h. percent response vs DMSO, % at 10 µM. 590 tested, under 10 active. AID 2643;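 active = over 150 percent of DMSO response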;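 also: median GFP channel fluorescence over all cells without mother daughter split; sample median GFP divided by mean DMSO control so 100% equals DMSO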
Yeast autofluor: compound is autofluorescent in yeast s288c cells; shares compounds with LAP4-GFP MLPCN; S. cerevisiae s288c, 520 nm autofluorescence, flow cytometry, 3 h; hits give high values; zero means same as solvent-only cells; fluorescence change (kMESF span) at 33 µM; 610 tested, under 10 active;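 active = fluorescence span over the dose series, or activity score, above about 33, limit read from the data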
An asterisk follows results filed as active; x = not tested or not shown.

SMILES | CIT2 TOR yeast | RPL19A TOR yeast | MEP2-GFP yeast | AGP1-GFP MLPCN | LAP4-GFP MLPCN | LAP4 cherry2 | MEP2-GFP pick2 | RPL19A GFP CP2 | CIT2 GFP CP2 | AGP1 GFP CP2 | others
O=C(O)c1ccc2c(c1)C(=O)/C(=C/c1ccccc1)C2=O | 86 | 94 | 92 | 86 | 83 | 88 | 94 | 99 | 107 | 98 | Yeast autofluor=0
Fc1ccc(NC(=S)Nc2ccc3nccnc3c2)cc1 | 72 | 66 | 93 | 40 | 171* | 103 | 100 | 101 | 104 | 98
CC(=O)N/C(N)=N/c1nc(=O)c2ccccc2s1 | 101 | 99 | 91 | 97 | 103 | x | x | x | x | x
COC(=O)CNC(=O)C(C)(C)Oc1ccc(Cl)cc1 | 97 | 91 | 96 | 91 | x | x | x | x | x | x
CCCn1c(C)cc(C(=O)CN2C(=O)c3ccccc3C2=O)c1C | 93 | 61 | 135 | 96 | 100 | 96 | 103 | 100 | 99 | 99
CC(=O)Nc1ccc(NC(=O)Cc2sc(C)nc2-c2ccc(C)cc2)cc1 | 100 | 102 | 100 | 109 | 99 | x | x | x | x | x
O=[N+]([O-])c1cc(CN2CCN(c3ccccc3)CC2)c(O)c2ncccc12 | x | 77 | 99 | 75 | 153* | x | x | x | x | x | Yeast autofluor=1.1
CC1=C(C)/C(=N\OS(=O)(=O)c2ccc(C)cc2)C=CC1=O | 86 | 79 | 86 | 80 | 244* | 160* | 145 | 106 | 153* | 87 | Yeast autofluor=0
CCCCCCSc1ccc(-c2nc3ccccn3c2NCCCC)cc1 | 88 | 99 | 104 | 92 | 161* | 125 | 108 | 97 | 101 | 94
Cc1ccc(C2=NCCn3c2c2ccccc2[n+]3[O-])cc1 | 97 | 99 | 104 | 98 | 98 | x | x | x | x | x
Cc1ccc2c(c1)N(CCCC(=O)Nc1cccc(C(F)(F)F)c1)C(=O)CO2 | 98 | 60 | 111 | 15 | 86 | 102 | 110 | 99 | 100 | 98
CSc1nc(-c2ccc(C)cc2)nc(N)c1C#N | 83 | 94 | 95 | 92 | 93 | x | x | x | x | x
O=C(NCc1ccc2c(c1)OCO2)c1c(O)c2cccc3c2n(c1=O)CCC3 | 92 | 94 | 102 | 94 | 93 | x | x | x | x | x
Oc1ccc(N=Nc2ccc3c(c2)OCCO3)c2cccnc12 | 117 | 95 | 116 | 113 | 128 | x | x | x | x | x
CC(=O)c1c(C)[nH]c(C(=O)COC(=O)c2ccc(C)s2)c1C | 120 | 118 | 131 | 124 | 153* | 99 | 105 | 101 | 98 | 100
O=c1c2ccccc2oc2cc(C#CC3(O)CCCCC3)ccc12 | 80 | 100 | 92 | 84 | 153* | 106 | 114 | 95 | 107 | 93
CC(C)CCNC(=O)NC(=O)COC(=O)C1CCN(S(=O)(=O)c2ccccc2F)CC1 | 93 | 103 | 102 | 101 | 107 | x | x | x | x | x
COc1ccc(OC)c(NC(=O)COC(=O)CCCN=C2NS(=O)(=O)c3ccccc32)c1 | 84 | 86 | 110 | 106 | 163* | 100 | 102 | 100 | 98 | 101
CCCC(=O)Nc1sc2c(c1C(=O)Nc1ccccn1)CCCC2 | 82 | 95 | 95 | 90 | 107 | x | x | x | x | x
O=C(COc1ccccc1)N1CCN(c2ncnc3c2cnn3-c2ccccc2)CC1 | 85 | 94 | 190* | 103 | 95 | x | x | x | x | x | Yeast autofluor=0
Cc1c(Br)c(=O)oc2c(Br)c(O)c(O)cc12 | 88 | 59 | 159 | 25 | 85 | 97 | 97 | 98 | 107 | 101 | Yeast autofluor=-0.1
O=C(CC(=O)c1ccccc1)Nc1ccccc1C(F)(F)F | 94 | 98 | 105 | 95 | 87 | 101 | 102 | 101 | 97 | 97
Cc1ccccc1N(C(=O)CCCC(=O)Nc1ccccn1)C(C(=O)NC1CCCC1)c1ccc(O)cc1 (stereo unspecified) | 104 | 99 | 107 | 105 | 100 | x | x | x | x | x
CCSC1=NSC2=NC(=O)/C(=C\c3coc4ccccc4c3=O)C(=N)N12 | 74 | 85 | 268* | 40 | 130 | 309* | 169* | 169 | 161* | 114
Cc1cc(C)c(C)c(S(=O)(=O)ON2C(=O)c3ccccc3C2=O)c1C | 82 | 99 | 92 | 69 | 248* | x | x | x | x | x | Yeast autofluor=0.81
